Results as given in PubChem BioAssay (NCI).
“And” between values parts separate entries of the source, which are not always exact repeats. Equal entries are not always repeated. The panel holds about 79,000 compounds, 15% with a hit somewhere; the sample as a whole holds those more often. The source made the active and inactive calls. Rule as the data show it: active = growth inhibition above about 70%; inactive = the rest. Where a SMILES comes first, the peptide text is derived from it. The star is where a group is joined. Fmoc = O=C(OCC1c2ccccc2-c2ccccc21)*; Boc = CC(C)(C)OC(=O)*; OtBu = CC(C)(C)O*

Key:
[1] = NCI Yeast Anticancer Drug Screen. Data for the rad50 strain (AID 155);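 also: 0% = growth of vehicle-only cultures of the same strain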; conditions: S. cerevisiae rad50 strain growth inhibition; at 50.0 µM; stronger effect = higher value
Outline: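 Vehicle-treated cultures provide the reference for the growth inhibition reported for compound-exposed, repair-deficient yeast.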

[2] = NCI Yeast Anticancer Drug Screen. Data for the mec2-1 strain (AID 157); conditions: S. cerevisiae mec2-1 strain, stronger effect = higher value
Outline: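 Mutant yeast (mec2-1) grown with compound; growth inhibition relative to vehicle control reported.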

[3] = NCI Yeast Anticancer Drug Screen. Data for the sgs1 mgt1 strain (AID 161);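 also: 0% = growth of cultures given vehicle only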; conditions: S. cerevisiae sgs1 mgt1 strain, stronger effect = higher value
Outline: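 Growth of a repair-deficient yeast mutant was monitored after compound treatment and expressed as inhibition relative to vehicle-treated cultures.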

[4] = NCI Yeast Anticancer Drug Screen. Data for the cln2 rad14 strain (AID 165);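 also: 0% = growth equal to vehicle treated cultures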; conditions: S. cerevisiae cln2 rad14 strain, stronger effect = higher value
Outline: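 Readout is yeast growth inhibition versus vehicle-treated controls, using a strain with cln2 and rad14 alterations exposed to compound.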

[5] = NCI Yeast Anticancer Drug Screen. Data for the bub3 strain (AID 167); conditions: S. cerevisiae bub3 mutant strain, stronger effect = higher value
Outline: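 Mutant yeast screening strain plus compound; vehicle-treated cultures serve as the 0% inhibition reference.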

[6] = NCI Yeast Anticancer Drug Screen. Data for the mlh1 rad18 strain (AID 175); conditions: S. cerevisiae mlh1 rad18 strain growth inhibition, stronger effect = higher value
Outline: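 Genetically defined yeast (DNA repair-deficient) exposed to compounds; growth inhibition determined relative to vehicle.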

[7] = at 5.0 µM (retest, dose inferred, filed as 0.5)
[8] = at 50.0 µM (retest, dose inferred, filed as 5.0)

Measured: growth inhibition

CC(=O)N1CCN(C(C)=O)C2C1N(C(C)=O)CCN2C(C)=O (stereo not drawn)
inactive: [1] -11.7% and 11.8% | [2]; at 50.0 µM -18.9% and -10.6% | [3]; at 50.0 µM -24.6% and 11.8% | [4]; at 50.0 µM -20.1% and 27% | [5]; at 50.0 µM -19.6% and 19.8% | [6]; at 50.0 µM -17.1% and 35.9%

CC(CCC(C)C(=O)O)C(=O)O (stereo not drawn)
inactive: [1] -10.1% and 40.4% | [2]; at 50.0 µM -12.8% and 9.8% | [3]; at 50.0 µM -2.05% and 15.4% | [4]; at 50.0 µM 12.2% and 13% | [5]; at 50.0 µM -15.1% and 22.6% | [6]; at 50.0 µM -0.25% and 27.9%

O=C(NC(=O)C(C(=O)c1ccccc1)c1ccccc1)c1ccccc1 (stereo not drawn)
inactive: [1] -3.95% and 2.65% | [2]; at 50.0 µM 2.1% and -1.35% | [3]; at 50.0 µM -6.9% and -12.2% | [4]; at 50.0 µM 0.15% and 9.9% | [5]; at 50.0 µM 5.6% and -4.05% | [6]; at 50.0 µM -5.05% and -6.25%

O=C(O)CCSCc1ccccc1
inactive: [1] -25.6% and 8.85% | [2]; at 50.0 µM 0.7% and -6.9% | [3]; at 50.0 µM -23.1% and 1.55% | [4]; at 50.0 µM -31% and -3.5% | [5]; at 50.0 µM -31.4% and -0.2% | [6]; at 50.0 µM -30.3% and -16.1%

Cc1ccc(C)c(NC(=O)CC2Sc3ccccc3NC2=O)c1 (stereo not drawn)
inactive: [1] -0.4% and -7.3% | [2]; at 50.0 µM -25.8% and -19.4% | [3]; at 50.0 µM 8.4% and -28.5% | [4]; at 50.0 µM 21.9% and 8.45% | [5]; at 50.0 µM 26.3% and 10.3% | [6]; at 50.0 µM -5.05% and -88%

O=C(O)CC(O)C(=O)O (stereo not drawn)
inactive: [1] -2.95% and 0.45% | [2]; at 50.0 µM -20.2% and 3.55% | [3]; at 50.0 µM -39.1% and -1.05% | [4]; at 50.0 µM -19.6% and 3.85% | [5]; at 50.0 µM 5.25% and -2.85% | [6]; at 50.0 µM -43% and -1.2%

CC(=O)OC1COC(N2CCc3ccccc32)C(OC(C)=O)C1OC(C)=O (stereo not drawn)
inactive: [1] -16.2% and -19% | [2]; at 50.0 µM -2.95% and -28% | [4]; at 50.0 µM -6.75% and -2.5% | [5]; at 50.0 µM -27.7% and -17.9% | [6]; at 50.0 µM -25.2% and -33.2%

COc1c2occc2c(OC)c2c(=O)cc(C)oc12
inactive: [1] 20.9% and 2.55% | [2]; at 50.0 µM -2.15% and -27.4% | [3]; at 50.0 µM 16.8% and 9.95% | [5]; at 50.0 µM 7.9% and 5.95% | [6]; at 50.0 µM 22.1% and 9.4%

CC(=O)OCC(OC(C)=O)C(OC(C)=O)C(OC(C)=O)C(C=NN(C(C)=O)S(=O)(=O)c1ccc(/C=C2\NC(=O)N(C)C2=O)cc1)OC(C)=O (stereo not drawn)
inactive: [1] 10.8% and 20.4% | [2]; at 50.0 µM 5.25% and -9.85% | [3]; at 50.0 µM 19.9% and 15.7% | [4]; at 50.0 µM 12.8% and 33.5% | [6]; at 50.0 µM 22.8% and 12.1%

CCCOC(=O)c1nc(N(CC2CCCCC2)C(=O)NC)sc1/N=C/c1ccccc1
active: [2]; [8] 90% | [3]; [8] 91% | [4]; [8] 88% | [5]; [7] 77% | [5]; [8] 92% | [6]; [7] 73% | [6]; [8] 92%
inactive: [2]; [7] 62% | [2]; at 50.0 µM -18.9% | [3]; [7] 45% | [3]; at 50.0 µM 4.25% | [4]; [7] 68% | [4]; at 50.0 µM 37.9% | [5]; at 50.0 µM 10.8% | [6]; at 50.0 µM -10.2%

Cc1cc(O)c(O)c(C(C)(C)CC(C)(C)C)c1
active: [2]; [8] 83% | [2]; at 50.0 µM 92.5% | [3]; [7] 97% | [3]; [8] 100% | [4]; [7] 78% | [4]; [8] 100% | [5]; [7] 94% | [5]; [8] 99% | [6]; [8] 73% | [6]; at 50.0 µM 91.2%
inactive: [2]; [7] 38% | [6]; [7] 23%

CC(=O)OC1COC(n2cnc3c(=S)nc[nH]c32)C(OC(C)=O)C1OC(C)=O (stereo not drawn)
inactive: [1] 24.2% and -2.35% | [3]; at 50.0 µM 21.3% and -16.4% | [4]; at 50.0 µM 18.4% and -19.2% | [5]; at 50.0 µM 0.7% and 1.65% | [6]; at 50.0 µM 7.35% and -11.9%

O=c1c(I)c[nH]cc1I
inactive: [1] -12.1% and -3.2% | [2]; at 50.0 µM -15.9% and 14.1% | [4]; at 50.0 µM 3.35% and 22.6% | [5]; at 50.0 µM -9.4% and 15.7% | [6]; at 50.0 µM 22.2% and 14.8%

CCCCCCCCCCCC[N+]1(CCCCCCCCCCCC)CCCC(C)C1 (stereo not drawn)
active: [2]; [7] 100% | [2]; [8] 94% | [2]; at 50.0 µM 91.3% | [3]; [7] 100% | [3]; [8] 99% | [3]; at 50.0 µM 91.1% | [4]; [7] 99% | [4]; [8] 99% | [4]; at 50.0 µM 88.1% | [5]; [7] 99% | [5]; [8] 99% | [5]; at 50.0 µM 90% | [6]; [7] 99% | [6]; [8] 99% | [6]; at 50.0 µM 88.7%

CC(O)c1nc2c([nH]1)c(=O)n(C)c(=O)n2C (stereo not drawn)
inactive: [1] -4.3% and -3.1% | [3]; at 50.0 µM -5.6% and -2% | [4]; at 50.0 µM -30.3% and -16.9% | [5]; at 50.0 µM 5.7% and -13.9% | [6]; at 50.0 µM 9.15% and -23.2%

NC(Cc1cnc[nH]1)C(=O)O (stereo not drawn)
inactive: [1] -15.4% and 3.95% | [2]; at 50.0 µM -27.9% and 0.2% | [3]; at 50.0 µM 2.35% and 16.4% | [5]; at 50.0 µM -4.35% and 3.9% | [6]; at 50.0 µM -20.9% and -3.1%

CC(=O)NC(Cc1ccccc1)C(=O)O (stereo not drawn)
inactive: [1] 11.1% and -7.55% | [2]; at 50.0 µM -3% and -7.6% | [3]; at 50.0 µM 15.7% and 4.25% | [4]; at 50.0 µM 6.3% and -52.9% | [6]; at 50.0 µM -18.3% and -27.1%

CC(C)(C)OC(=O)CCC(NC(=O)OCC1c2ccccc2-c2ccccc21)C(=O)NC(Cc1c[nH]c2ccccc12)C(=O)NC(CCCCNC(=O)OC(C)(C)C)C(=O)N1CCCC1C(=O)NCC(N)=O (stereo not drawn) (Fmoc-E(OtBu)WK(Boc)PG-NH2; configuration not given here)
inactive: [1] -24.2% and -27.9% | [2]; at 50.0 µM -23.1% and -22.1% | [3]; at 50.0 µM -12.7% and -17% | [4]; at 50.0 µM 5.7% and 12.8% | [5]; at 50.0 µM -16.6% and -4.35% | [6]; at 50.0 µM -17.8% and -22.2%

CCCCC(C=O)(C=C=C(C)C)CC (stereo not drawn)
inactive: [2]; [7] -2% | [2]; [8] 0% | [2]; at 50.0 µM 52.1% | [3]; [7] 0% | [3]; [8] 35% | [3]; at 50.0 µM 61.3% | [4]; [7] -7% | [4]; [8] 26% | [4]; at 50.0 µM 36.4% | [5]; [7] -13% | [5]; [8] 2% | [5]; at 50.0 µM 66.3% | [6]; [7] -32% | [6]; [8] -4% | [6]; at 50.0 µM 16.9%

CC(=O)N(O)CCCCCNC(=O)CCC(=O)N(O)CCCCCNC(=O)CCC(=O)N(O)CCCCCN
inactive: [2]; at 50.0 µM -9.65% and -0.45% | [3]; at 50.0 µM 2.1% and -5.3% | [4]; at 50.0 µM 6.9% and 5.75% | [6]; at 50.0 µM 11.4% and 4.05%

NCCC(=O)c1ccccc1
inactive: [1] -8.25% and 0.05% | [2]; at 50.0 µM -4.2% and 6.2% | [3]; at 50.0 µM -14.6% and -1.4% | [4]; at 50.0 µM -17.4% and 7.65% | [5]; at 50.0 µM -19.5% and 7.95% | [6]; at 50.0 µM -2.7% and 25.3%

O=C(OCC(OC(=O)c1ccccc1)C(OC(=O)c1ccccc1)c1cnn(-c2ccccc2)n1)c1ccccc1 (stereo not drawn)
inactive: [1] -24.1% and 4.05% | [2]; at 50.0 µM 4.1% and 15.4% | [3]; at 50.0 µM -34.4% and -11.9% | [4]; at 50.0 µM -35% and -15.7% | [6]; at 50.0 µM -4.25% and 17.6%

OCC1OCOC2C(CO)OCOC12 (stereo not drawn)
inactive: [1] -9.2% and -8.3% | [4]; at 50.0 µM 0.65% and -36.2% | [5]; at 50.0 µM -13.8% and -4.7% | [6]; at 50.0 µM -4.7% and -3.1%

COc1ccccc1/C=C/C(=O)O
inactive: [1] 30.8% and 25.7% | [2]; at 50.0 µM -7.85% and 14.2% | [3]; at 50.0 µM -5.2% and -7.85% | [4]; at 50.0 µM -7.8% and -13.9% | [6]; at 50.0 µM -22.4% and 6.65%

c1ccc(CSSCc2ccccc2)cc1
inactive: [2]; at 50.0 µM -0.35% and -3.15% | [3]; at 50.0 µM 3% and 1.85% | [4]; at 50.0 µM -5.5% and -8.2% | [5]; at 50.0 µM 4.9% and -9.9% | [6]; at 50.0 µM 15.3% and -14.1%

CCCCCCCCCCCCCCCC[N+]1(C)CCCC1c1cccnc1 (stereo not drawn)
active: [2]; [7] 90% | [2]; [8] 99% | [3]; [7] 99% | [3]; [8] 99% | [4]; [7] 70% | [4]; [8] 99% | [5]; [7] 96% | [5]; [8] 99% | [5]; at 50.0 µM 99% | [6]; [7] 89% | [6]; [8] 99%
inactive: [2]; at 50.0 µM 55.5% | [3]; at 50.0 µM 40.8% | [4]; at 50.0 µM 1.5% | [6]; at 50.0 µM 68.8%
